Source: PubChem BioAssay
Values joined by “and” are separate entries in the source; they are usually repeats but may differ in a detail not shown here. Identical values can stand only once. Records with an inconclusive call do not appear. Active and inactive are the calls of the source.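 The calls were made as follows, unless noted: active = normalized viability below 100% at a tested concentration; inactive = the rest.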

What was measured:
[1] = growth inhibition of DIPG glioma cells, dose response, cell-based, JHH-DIPG-1, MIPE4.0, CellTiter-Glo, qHTS (AID 1347062; cut-off not given, nearly all actives have AC50 up to about 27 µM;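 as to AC50: cells exposed to compound for two days before readout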); settings: JHH-DIPG-1 viability, CellTiter-Glo ATP luminescence
[2] = growth inhibition of DIPG glioma cells, dose response, cell-based, SU-DIPG-XIII, MIPE5.0, CellTiter-Glo, qHTS (AID 1347064; cut-off not given, nearly all actives have AC50 up to about 23 µM;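 as to AC50: cells exposed to compound for 48 hours before the viability read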); settings: SU-DIPG-XIII viability, CellTiter-Glo ATP luminescence
[3] = viability loss in pontine glioma line – cell-based, SU-DIPG-XXV, MIPE5.0, CellTiter-Glo, qHTS, dose response (AID 1347065; cut-off not given, nearly all actives have AC50 up to about 26 µM;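 also: cells exposed to compound for 48 hours before ATP readout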); settings: CellTiter-Glo ATP luminescence
[4] = SU-DIPG-VI glioma cell viability, MIPE4.0 library, CellTiter-Glo luminescence, qHTS (AID 1347066; cut-off not given, nearly all actives have AC50 up to about 30 µM;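 also: cells exposed to compound for 48 hours before readout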); settings: CellTiter-Glo ATP luminescence
[5] = JHH-DIPG-1 glioma cell viability, MIPE5.0 library, CellTiter-Glo luminescence, qHTS (AID 1347067; cut-off not given, nearly all actives have AC50 up to about 26 µM;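 also: cells exposed to compound for 48 hours before readout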); settings: JHH-DIPG-1 glioma viability, CellTiter-Glo ATP luminescence
[6] = sensitizers of A549 cells to miR-34 induction, primary screen, imaging, A549 dox-inducible miR-34, nuclei and caspase counts (AID 1347080;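 active = compounds whose cell count with miR-34 switched on is under 0.7 times the count with it off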); settings: A549 miR-34 inducible, Hoechst nuclei count, 48 h
[7] = survival rescue of mitochondrial mutant cells in low glucose, primary screen, MELAS cybrids, Rieske KO mouse fibroblasts, CellTiter-Glo (AID 1508586;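 active = mean z-score across replicates of 1.96 or higher in either the MELAS or the Rieske mutant cell line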;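 also: z relative to plate mean and SD of compound and empty wells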)
[8] = SU-DIPG-XXV glioma cell viability, MIPE5.0 library, qHTS (AID 1347068; cut-off not given, nearly all actives have IC50 up to about 30 µM;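 as to IC50: cells exposed to compound for 48 hours before viability readout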)
[9] = growth inhibition of DIPG glioma cells, dose response, cell-based, SU-DIPG-IV, MIPE4.0, CellTiter-Glo, qHTS (AID 1347063; cut-off not given, nearly all actives have AC50 up to about 30 µM;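 also: compound exposure lasted 48 hours before the viability readout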); settings: SU-DIPG-IV viability, CellTiter-Glo ATP luminescence
[10] = liver-stage malaria parasite growth inhibition, primary screen, cell-based, HepG2, luciferase luminescence, HepG2 viability (AID 624349; in the data active = parasite load remaining mostly below about 12%, no sharp cut-off; inactive = mostly above about 10%;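 also: 100% = mean of DMSO negative control wells on the same plate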); settings: P. berghei liver stage in HepG2, luciferase luminescence, concentration not given here; parasite load remaining: stronger effect = lower value; viability: measured here: HepG2 viability without parasites
[11] = molecular target: NAD(+) hydrolase SARM1 (Homo sapiens) (UniProt Q6SZW1); experiment: SARM1 TIR NADase inhibitors, cell lysate, NAD-Glo luminescence (AID 1508614;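 active = compound whose remaining NAD level is above about 45 nM, limit read from the data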;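 also: higher remaining NAD means stronger inhibition of SARM1 NADase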); settings: SAM-TIR HEK293T lysate NADase, at 1 µM, stronger effect = higher value
NAD(+) hydrolase SARM1 (Homo sapiens), sequence (Q6SZW1 whole entry, looked up, the tested form may be a part): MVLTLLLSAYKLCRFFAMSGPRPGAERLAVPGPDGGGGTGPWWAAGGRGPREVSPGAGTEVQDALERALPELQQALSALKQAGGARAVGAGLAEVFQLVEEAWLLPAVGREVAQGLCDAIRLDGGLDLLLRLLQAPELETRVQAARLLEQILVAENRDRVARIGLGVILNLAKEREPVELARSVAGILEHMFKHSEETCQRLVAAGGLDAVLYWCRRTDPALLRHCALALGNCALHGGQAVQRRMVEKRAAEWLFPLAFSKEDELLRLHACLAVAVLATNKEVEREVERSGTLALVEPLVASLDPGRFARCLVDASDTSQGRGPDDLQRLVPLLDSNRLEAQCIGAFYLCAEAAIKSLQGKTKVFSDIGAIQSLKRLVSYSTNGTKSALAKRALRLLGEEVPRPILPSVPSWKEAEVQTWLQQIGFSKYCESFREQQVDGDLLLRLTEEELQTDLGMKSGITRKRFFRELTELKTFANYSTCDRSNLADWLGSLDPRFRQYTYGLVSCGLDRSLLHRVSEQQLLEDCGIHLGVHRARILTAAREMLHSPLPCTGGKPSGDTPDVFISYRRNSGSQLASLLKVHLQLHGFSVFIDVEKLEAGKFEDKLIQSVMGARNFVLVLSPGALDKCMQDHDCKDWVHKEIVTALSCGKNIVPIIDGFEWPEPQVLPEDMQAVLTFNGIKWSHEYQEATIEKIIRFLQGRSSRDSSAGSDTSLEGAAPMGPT

[12] = molecular target: Mitogen-activated protein kinase 7 (Homo sapiens) (UniProt Q13164); experiment: ERK5 transactivation activators in reporter cells, primary screen, cell-based, HTS (AID 1508626;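 active = luciferase signal above three times the same-plate solvent-only control wells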;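 also: luciferase driven by Gal4-ERK5 fusion binding five Gal4 sites before minimal TATA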); settings: HeLa Gal4-ERK5 transactivation, 18 h, at 5 µM, stronger effect = higher value
Mitogen-activated protein kinase 7 (Homo sapiens), sequence (Q13164 whole entry, looked up, the tested form may be a part): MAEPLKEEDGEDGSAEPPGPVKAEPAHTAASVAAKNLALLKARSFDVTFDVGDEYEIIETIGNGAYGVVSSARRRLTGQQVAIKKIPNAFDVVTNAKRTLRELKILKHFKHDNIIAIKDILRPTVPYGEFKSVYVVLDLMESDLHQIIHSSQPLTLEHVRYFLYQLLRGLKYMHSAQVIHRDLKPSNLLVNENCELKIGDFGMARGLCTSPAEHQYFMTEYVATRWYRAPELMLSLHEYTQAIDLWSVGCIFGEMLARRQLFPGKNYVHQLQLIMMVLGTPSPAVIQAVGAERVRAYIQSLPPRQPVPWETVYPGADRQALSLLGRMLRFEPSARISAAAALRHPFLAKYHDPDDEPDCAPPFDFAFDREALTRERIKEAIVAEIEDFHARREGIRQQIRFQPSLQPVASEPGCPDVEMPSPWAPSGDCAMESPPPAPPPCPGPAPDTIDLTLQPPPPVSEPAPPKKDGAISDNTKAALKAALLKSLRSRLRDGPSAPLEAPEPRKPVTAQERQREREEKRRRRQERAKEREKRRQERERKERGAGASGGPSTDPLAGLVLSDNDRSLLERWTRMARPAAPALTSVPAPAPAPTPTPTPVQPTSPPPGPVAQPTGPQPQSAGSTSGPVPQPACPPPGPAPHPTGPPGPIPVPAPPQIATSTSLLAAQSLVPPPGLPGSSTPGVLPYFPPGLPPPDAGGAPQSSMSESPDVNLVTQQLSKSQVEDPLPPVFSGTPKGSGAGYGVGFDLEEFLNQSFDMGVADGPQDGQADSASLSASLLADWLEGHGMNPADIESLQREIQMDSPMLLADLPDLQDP

[13] = viability rescue of complex I mutant cybrids, primary screen, cell-based, galactose medium, ATP luminescence (AID 1645843;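 active = z-score of at least 1.8 in each of two replicates, scored against plate mean and spread of sample wells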;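 also: positive z means more ATP and so rescue of galactose-driven cybrid death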); settings: complex I mutant cybrid cells, 72 h, stronger effect = higher value
[14] = kinase inhibitors against Plasmodium liver-stage infection, cell-based, known kinase inhibitor set, luminescence, hepatoma host viability (AID 624392; call rule not given here;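 also: infected cells incubated roughly two days before readout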); settings: Plasmodium liver stage in hepatoma cells, luciferase luminescence, concentration not given here; liver cell % of control: measured here: host liver cell viability; parasite % of control: stronger effect = lower value
[15] = ovarian cancer cell viability with rucaparib, profiling panel, oncology-focused library, rucaparib conditional (AID 1508598); settings: patient-derived ovarian cancer cells, CellTiter-Glo viability, 144 h, stronger effect = lower value
[16] = circadian clock period modulators, cell-based, LOPAC library, luminescence reporter (AID 2774; call rule not given here;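 also: values are relative to mean of DMSO wells on each plate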); settings: circadian reporter cells, at 7 µM, actives lie on both sides
[17] = tested on: Hepatitis C virus NS3 helicase; experiment: HCV NS3 helicase inhibitors, primary screen, biochemical, fluorescence polarization, LOPAC1280 library (AID 687035; in the data active = inhibition above about 37%); settings: Purified HCV NS3 helicase, Cy5-dT15 ssDNA binding fluorescence polarization; stronger effect = higher value; concentration not given here
[18] = Cy5 fluorescence quenching or enhancement artefacts, artefact control for HCV NS3 helicase inhibitor project, biochemical, LOPAC1280 (AID 687037; call rule not given here); settings: Cy5-DNA-NS3h complex fluorescence interference counterscreen
[19] = phospholipid biosynthesis inhibitors in animal cells, primary screen, cell-based, LOPAC library, screen 4 (AID 1347384; call rule not given here); settings: phospholipid biosynthesis inhibition screen, at 10 µM
[20] = stronger effect = lower value, cell number ratio, induced over uninduced
[21] = measured here: relative caspase fold change +Dox/-Dox
[22] = measured here: total cells with miR-34 induction, stronger effect = lower value
[23] = measured here: total cells without miR-34 induction
[24] = MELAS cybrid survival, CellTiter-Glo 48 h, stronger effect = higher value
[25] = Rieske KO mouse fibroblast survival, CellTiter-Glo 72 h

NS(=O)(=O)c1ccc(NC2=CC(=O)c3ccccc3C2=O)cc1
inactive: outcome [1]
active: AC50 [2] 5.9 µM | AC50 [3] 11.8 µM | AC50 [4] 5.9 µM | AC50 [5] 20.9 µM

Nc1ncnc2c1c(-c1cccc(OCc3ccccc3)c1)cn2C1CC(CN2CCC2)C1 (stereo not drawn)
-0.0242: z-score [7, 25]
0.834: fold change [6, 21]
active: AC50 [1] 11.8 µM | AC50 [2] 0.525 µM | AC50 [3] 0.417 µM | AC50 [4] 2.96 µM | AC50 [5] 6.61 µM
2830: cell count [6, 23]
2880: cell count [6, 22]
inactive: fold change [6, 20] 1.02 | z-score [7, 24] -0.54

COc1cc(Cl)cn2c(-c3cccc(NC4CNC4)n3)cnc12
inactive: outcome [1] | outcome [4]

CC(=O)NCCC(=O)N[C@@H](CCC(N)=O)C(=O)N[C@@H](CO)C(=O)N[C@@H](CCC(N)=O)C(=O)N[C@@H](CCC(N)=O)C(=O)N[C@H](C(=O)N[C@@H](Cc1ccccc1)C(=O)N[C@]1(C)CCCCCC/C=C\CCC[C@@](C)(C(=O)N[C@@H](CCC(N)=O)C(=O)N[C@@H](CC(N)=O)C(N)=O)NC(=O)[C@H](CC(C)C)NC(=O)[C@H](CC(C)C)NC(=O)[C@@H](CCCNC(=N)N)NC(=O)[C@H](Cc2c[nH]c3ccccc23)NC(=O)[C@H](CC(C)C)NC(=O)[C@H](CC(N)=O)NC1=O)[C@H](C)O
inactive: outcome [1] | outcome [3] | outcome [5] | outcome [8]

O=c1[nH]nc(OCCCc2ccc(Cl)cc2)c(NCc2cccnc2)c1Br
active: AC50 [1] 23.5 µM | AC50 [9] 18.7 µM | AC50 [4] 18.7 µM

NC[C@@H]1O[C@H](O[C@H]2[C@@H](O)[C@H](O[C@@H]3[C@@H](O)[C@H](N)C[C@H](N)[C@H]3O[C@H]3O[C@H](CN)[C@@H](O)[C@H](O)[C@H]3N)O[C@@H]2CO)[C@H](N)[C@@H](O)[C@@H]1O
8260 and 10600: cell count [6, 22]
48% and 104%: viability [10]
0.356 and 1.26: fold change [6, 21]
inactive: parasite load remaining [10] 49.2% and 45.9% | outcome [1] | outcome [9] | outcome [4] | fold change [6, 20] 0.891 and 0.964 | z-score [7, 24] -0.364 and -0.26 | remaining NAD [11] 10 nM | luciferase signal [12] 28 AU | z-score [13] 0.135
-0.155 and -1.25: z-score [7, 25]
9270 and 11000: cell count [6, 23]

CCNC(=O)Nc1ccc(Oc2ncnc(N)c2/C=N/OC)cc1Cl
inactive: outcome [1] | outcome [4] | outcome [8]

C[C@@H](Cc1cc2c(c(C(N)=O)c1)N(CCCO)CC2)NCCOc1ccccc1OCC(F)(F)F
inactive: outcome [1] | outcome [9] | outcome [4]

CC/C=C\C[C@H]1C(=O)CC[C@@H]1CC(=O)OC
inactive: outcome [1] | outcome [9] | outcome [4]

CCCCOCCOc1nc(-c2ccc(C(=O)O)c(F)c2)sc1C
inactive: outcome [1] | outcome [2] | outcome [5] | outcome [8]

C=CC(=O)Nc1cccc(Nc2nc(NC3CCC(N(C)C)CC3)nc3c2ncn3C(C)C)c1 (stereo not drawn)
43.6%: liver cell % of control [14]
inactive: parasite % of control [14] 15.4%
active: AC50 [1] 0.187 µM | AC50 [9] 0.0235 µM

CC(C)N(CC[C@H](c1ccccc1)c1cc(CO)ccc1O)C(C)C
inactive: outcome [1] | outcome [9] | outcome [4]

CCOc1cc(N2CCC(O)CC2)ccc1Nc1ncc2c(n1)N(C)c1ccccc1C(=O)N2C
7040: cell count [6, 23]
active: AC50 [1] 7.43 µM | AC50 [5] 20.9 µM | IC50 [8] 18.6 µM | viability ([15]; at 0.000305 µM, OCI-P5x cells, with rucaparib 20 µM, 100% = cells with rucaparib alone) 94.3% | viability ([15]; at 0.00122 µM, OCI-P5x cells, with rucaparib 20 µM, 100% = cells with rucaparib alone) 99.4% | viability ([15]; at 0.00488 µM, OCI-P5x cells, with rucaparib 20 µM, 100% = cells with rucaparib alone) 91.8% | viability ([15]; at 0.0195 µM, OCI-P5x cells, with rucaparib 20 µM, 100% = cells with rucaparib alone) 94% | viability ([15]; at 0.0195 µM, OCI-P5x cells, without rucaparib) 99.5% | viability ([15]; at 0.0781 µM, OCI-P5x cells, with rucaparib 20 µM, 100% = cells with rucaparib alone) 96.6% | viability ([15]; at 0.313 µM, OCI-P5x cells, with rucaparib 20 µM, 100% = cells with rucaparib alone) 88.3% | viability ([15]; at 0.313 µM, OCI-P5x cells, without rucaparib) 95.6% | viability ([15]; at 1.25 µM, OCI-P5x cells, with rucaparib 20 µM, 100% = cells with rucaparib alone) 84.7% | viability ([15]; at 1.25 µM, OCI-P5x cells, without rucaparib) 90.7% | viability ([15]; at 5 µM, OCI-C5x cells, with rucaparib 10 µM, 100% = cells with rucaparib alone) 85.7% | viability ([15]; at 5 µM, OCI-P5x cells, with rucaparib 20 µM, 100% = cells with rucaparib alone) 35.5% | viability ([15]; at 5 µM, OCI-P5x cells, without rucaparib) 75.3%
0.548: fold change [6, 21]
6240: cell count [6, 22]
-1.56: z-score [7, 25]
inactive: outcome [4] | fold change [6, 20] 0.886 | z-score [7, 24] -0.56 | viability ([15]; at 0.000305 µM, OCI-C5x cells, with rucaparib 10 µM, 100% = cells with rucaparib alone) 123% | viability ([15]; at 0.000305 µM, OCI-C5x cells, without rucaparib) 120% | viability ([15]; at 0.000305 µM, OCI-P5x cells, without rucaparib) 101% | viability ([15]; at 0.00122 µM, OCI-C5x cells, with rucaparib 10 µM, 100% = cells with rucaparib alone) 122% | viability ([15]; at 0.00122 µM, OCI-C5x cells, without rucaparib) 109% | viability ([15]; at 0.00122 µM, OCI-P5x cells, without rucaparib) 105% | viability ([15]; at 0.00488 µM, OCI-C5x cells, with rucaparib 10 µM, 100% = cells with rucaparib alone) 119% | viability ([15]; at 0.00488 µM, OCI-C5x cells, without rucaparib) 112% | viability ([15]; at 0.00488 µM, OCI-P5x cells, without rucaparib) 102% | viability ([15]; at 0.0195 µM, OCI-C5x cells, with rucaparib 10 µM, 100% = cells with rucaparib alone) 124% | viability ([15]; at 0.0195 µM, OCI-C5x cells, without rucaparib) 117% | viability ([15]; at 0.0781 µM, OCI-C5x cells, with rucaparib 10 µM, 100% = cells with rucaparib alone) 131% | viability ([15]; at 0.0781 µM, OCI-C5x cells, without rucaparib) 124% | viability ([15]; at 0.0781 µM, OCI-P5x cells, without rucaparib) 108% | viability ([15]; at 0.313 µM, OCI-C5x cells, with rucaparib 10 µM, 100% = cells with rucaparib alone) 109% | viability ([15]; at 0.313 µM, OCI-C5x cells, without rucaparib) 131% | viability ([15]; at 1.25 µM, OCI-C5x cells, with rucaparib 10 µM, 100% = cells with rucaparib alone) 101% | viability ([15]; at 1.25 µM, OCI-C5x cells, without rucaparib) 121% | viability ([15]; at 5 µM, OCI-C5x cells, without rucaparib) 119%

O=c1[nH]c(=O)n([C@H]2C[C@H](O)[C@@H](CO)O2)cc1/C=C/Br
inactive: period change [16] -0.01 h | inhibition [17] -1% | fluorescence ratio (interference) [18] 1 | outcome [1] | outcome [9] | outcome [4]

Fc1ccc(CNc2ncnc3ccc(F)cc23)cc1
inactive: outcome [1] | outcome [2] | outcome [8]

CC(C)(C)c1nc(-c2cccc(NS(=O)(=O)c3c(F)cccc3F)c2F)c(-c2ccnc(N)n2)s1
8520: cell count [6, 22] | cell count [6, 23]
inactive: outcome [1] | outcome [3] | outcome [5] | outcome [8] | fold change [6, 20] 1 | z-score [7, 24] -0.255
0.678: z-score [7, 25]
0.762: fold change [6, 21]

Cc1ccccc1C(C(=O)NC1CCCCC1)N(C(=O)CNc1ccc(C#N)cc1)c1cccc(F)c1 (stereo not drawn)
inactive: outcome [1] | outcome [9] | outcome [4] | outcome [5] | outcome [8]

O=C(Nc1nc2ccccc2n1CCN1CCOCC1)c1cccc([N+](=O)[O-])c1
5540: cell count [6, 22]
151%: viability [10]
inactive: parasite load remaining [10] 33.2% | inhibition [17] -2% | fluorescence ratio (interference) [18] 1.1 | outcome [8] | fold change [6, 20] 0.827 | outcome [19] | z-score [13] 1.46
6700: cell count [6, 23]
1.35: fold change [6, 21]
active: AC50 [1] 14.8 µM | AC50 [9] 10.5 µM
